In PubChem BioAssay AID977630 (Broad Institute, 2014):
The whole screen tested about 1,600 compounds, of which fewer than 10 were called active. Roughly 48% stayed inconclusive and do not appear here.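 How the source made its calls: active means Normal-ribosome green reporter loss at least double humanized-ribosome red reporter loss, with overall culture growth inhibition under a set limit; inconclusive means no clear call, values can overlap the other calls; inactive means the rest.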 These entries were drawn from the full list. Results with a measured potency or affinity are listed apart.

Test: E. coli growth inhibition, wild-type GFP versus H38 humanized RFP strain – H38 mutant RFP vs wild-type GFP, cherry-pick, dose response (AID 977630)
Details: mixed culture, 24 h; series mostly up to 50 µM

outcome, inactive:
CCCN1C(=O)C(O)(c2c(C)[nH]c3ccccc23)c2ccccc21 (stereo not given)
COc1ccc(CNC(=O)c2sc3nc4c(c(C(F)(F)F)c3c2N)CCC4)cc1OC
CN(Cc1ccc([N+](=O)[O-])cc1)c1ccccc1
Cc1ccc(NCC(=O)c2ccc(C)cc2)cc1
Cn1c(=O)c2c(-c3ccccc3)n(-c3cc([N+](=O)[O-])ccc3N)cc2n(C)c1=O
CC1(C(=O)NS(=O)(=O)c2cccc(C#N)c2)CCN1C(=O)C1(c2ccc(Cl)cc2)CCC1 (stereo not given)
C[C@@H]1CN([C@@H](C)CO)C(=O)c2cccc(NC(=O)c3nc4ccccc4s3)c2O[C@@H]1CN(C)CC1CC1
Cc1nc(-c2ccc([N+](=O)[O-])cc2)c(-c2ccccc2)o1
O=C(CN1CCN(S(=O)(=O)c2ccc(Cl)cc2)CC1)Nc1ccc2c(c1)CCC2
CC(NC(=O)c1ccncc1)c1ccc(Cl)cc1Cl (stereo not given)
O=C(Nc1ccn(Cc2ccc(Cl)cc2)n1)c1ccccc1
CCCOC(=O)c1ccc(NC(=O)c2nc3nc(C)cc(C)n3n2)cc1
C[C@@H]1CCCCO[C@H](CN(C)C(=O)CCCN(C)C)[C@H](C)CN([C@@H](C)CO)C(=O)c2cc(NC(=O)Nc3cccc4ccccc34)ccc2O1
CCOc1ccccc1C(=O)NCC(=O)OCCOc1cccc(Cl)c1
CCOC(=O)C(C)(C)n1nnc(-c2ccc([N+](=O)[O-])cc2)n1
O=c1c2ccccc2nc(SCc2ccccc2)n1CC1CCCO1 (stereo not given)
Cc1ccc(N2C(=S)NC3c4cc(Cl)ccc4OC2(C)C3C(=O)N(C)C)cc1 (stereo not given)
CC1(c2ccc3ccccc3c2)NC(=O)N(CC(=O)N2CCN(c3ccccc3O)CC2)C1=O (stereo not given)
O=C(Nc1ccc(Br)cc1)c1cccnc1N1CCCCC1
CCc1ccc2nc(SCC(=O)Nc3ccccc3N3CCOCC3)c(C#N)cc2c1
CSc1nc2ccc(NS(=O)(=O)c3ccc([N+](=O)[O-])cc3)cc2s1
COc1ccc(C2CC(c3cccs3)=Nc3ccccc3S2)cc1 (stereo not given)
Cc1ccccc1CSc1nnc(-c2ccccn2)n1C
CCOC(=O)c1c(C)[nH]c(C)c1S(=O)(=O)NCCN1CCN(c2ccccc2F)CC1
O=C(CSc1nnc(COc2cccc3cccnc23)o1)c1ccc(F)cc1
O=C(O)c1nn2c(C(F)(F)F)cc(-c3cccs3)nc2c1Cl
COc1ccc(CC(=O)Nc2cc(S(=O)(=O)Nc3ccc(OC)cc3)ccc2OC)cc1
COC(=O)c1cc(C)sc1NC(=O)CC1Nc2ccccc2NC1=O (stereo not given)
COC(=O)c1sccc1NC(=O)CNC(=O)c1ccccc1
CCOC(=O)c1cccc(OS(=O)(=O)Cc2ccccc2)c1
CCOc1ccccc1N1CC(C(=O)Nc2cccc(S(=O)(=O)N3CCCCC3)c2)CC1=O (stereo not given)
c1cc2cc(-c3c(-c4ccc5c(c4)OCO5)noc3-c3ccsc3)ccc2[nH]1
Cc1cc(C)cc(NC(=O)COC(=O)CC2CCCC2)c1
COc1cc(SC)ccc1C(=O)N(Cc1ccccc1)c1ccccn1
COC(=O)c1nc(-c2ccc(C)cc2)[nH]c1C(C)(C)C
O=C(O)CNC(=O)C(c1ccccc1)c1ccccc1
O=C(C[n+]1ccc(Cc2ccccc2)cc1)Nc1ccc([N+](=O)[O-])cc1Cl
CN(C)S(=O)(=O)c1cccc(NC(=O)c2ccc3c(c2)S(=O)(=O)N=C2CCCCCN23)c1
CC1Cc2cc(-c3csc(NC(=O)Cc4ccccc4)n3)ccc2N1S(C)(=O)=O (stereo not given)
CCN=C1NN=C(c2ccc(C)cc2)CS1
COc1cc(CCN(C(=O)c2cc3ccccc3[nH]2)C(c2ccccn2)c2nc3ccccc3[nH]2)cc(OC)c1 (stereo not given)
NS(=O)(=O)c1ccc(CCNC(=O)CCCCCNc2nc(=S)[nH]c3ccccc23)cc1
CC(C)(C)S(=O)(=O)Cc1nc(-c2ccc(Cl)c(Cl)c2)cs1
Fc1ccc(-c2nc3ccc(Cl)cn3c2Cc2cccc(Cl)c2)cc1
Cc1cc(C(N)=O)nn1-c1c(Cl)cc(Cl)cc1Cl
Cc1ccc(NC(=O)COC(=O)CCNS(=O)(=O)c2c(Cl)cccc2Cl)cc1
CSc1nnnn1-c1ccc(Cl)cc1
Cc1noc(C)c1S(=O)(=O)N(Cc1ccccc1)C(C)C
Cc1cccc(-n2cnc3cc([N+](=O)[O-])ccc32)c1
Cc1ccc(S(=O)(=O)N2CCCCC2C(=O)N2CCN(c3ccccc3F)CC2)cc1 (stereo not given)
COC(=O)c1cc(C(=O)c2c(C)cc3ccccn23)cc([N+](=O)[O-])c1
[O-][n+]1ccccc1/C=C/c1ccccc1
Fc1ccccc1C1CCN(Cc2nc(COc3ccccc3)no2)C1 (stereo not given)
CC(=O)c1ccc(OCC(=O)Nc2ccc3c(c2)CCC3)cc1
Cc1ccc(Cc2c(-c3cccc(Br)c3)nc3ccc(C)cn23)cc1
COc1ccc(S(=O)(=O)N2CCOc3ccccc32)cc1
COc1ccc(-c2csc(NC(=O)c3ccccc3S(C)(=O)=O)n2)cc1
O=C(OCC(=O)N1CCOCC1)c1cccc(S(=O)(=O)N2CCCc3ccccc32)c1
O=C(CCC(=O)N1CCN(c2ccc(F)cc2)CC1)c1ccc(F)cc1
COc1ccc(C(=O)Nc2cccc3ccccc23)cc1
Cc1cc(-c2ccc(C)c(S(=O)(=O)NCC3CCN(Cc4ccccc4F)CC3)c2)on1
O=S(=O)(c1cnc(Cl)c(Cl)c1)N1CCc2ccccc21
O=C(COC(=O)c1ccccc1O)NCCC1=CCCCC1
C=CCN(c1ccccc1)S(=O)(=O)c1ccc(Cl)c(C(=O)OCC(=O)NCCCN2CCCC2=O)c1
CCN(C(=O)COC(=O)CCc1ccccc1)c1ccccc1
